PubChem BioAssay (NCI)
About 83,000 compounds went through this panel and 20% of them were active in at least one assay; those are over-represented in the sample as a whole.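 Testing used 96-well plates and a 48-hour single-concentration exposure. Example: -40 means 40% of the starting cells died.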 Values without a mark were called inactive. Calls of active or inactive are those of the source. Rule for the calls: active = growth percent below 10; inactive = the rest.

Key:
Assay in all cases: NCI-60 one-dose screen, 48 h (100 = growth as untreated, 0 = no growth, -100 = all killed)
Conditions in all cases: 10 µM unless noted
[1] = tested on: SK-MEL-2 melanoma
[2] = tested on: EKVX NSCLC
[3] = tested on: SN12C renal
[4] = tested on: UO-31 renal
[5] = tested on: TK-10 renal
[6] = tested on: ACHN renal
[7] = tested on: CAKI-1 renal
[8] = tested on: A498 renal
[9] = tested on: CCRF-CEM leukemia
[10] = tested on: MOLT-4 leukemia
[11] = tested on: SR leukemia
[12] = tested on: RPMI-8226 leukemia
[13] = tested on: OVCAR-8 ovarian
[14] = tested on: OVCAR-5 ovarian
[15] = tested on: OVCAR-4 ovarian
[16] = tested on: SK-OV-3 ovarian
[17] = tested on: IGROV1 ovarian
[18] = tested on: OVCAR-3 ovarian
[19] = tested on: HS 578T breast
[20] = tested on: NCI/ADR-RES ovarian

Structure (SMILES)	growth [1]	growth [2]	growth [3]	growth [4]	growth [5]	growth [6]	growth [7]	growth [8]	growth [9]	growth [10]	growth [11]	growth [12]	growth [13]	growth [14]	growth [15]	growth [16]	growth [17]	growth [18]	growth [19]	growth [20]
CC(=O)OC[C@]12CC[C@@H](C(=O)/C=C/c3cccnc3)[C@@H]1[C@H]1CC[C@@H]3[C@@]4(C)CC[C@H](OC(C)=O)C(C)(C)[C@@H]4CC[C@@]3(C)[C@]1(C)CC2	-35.9% (active)	21.8%	19%	12.1%	38.5%	-55.5% (active)	12.2%	-47.7% (active)	2.41% (active)	-5.14% (active)	6.42% (active)	-5.49% (active)	23.2%	15.1%	21.9%	65.8%	-12.9% (active)	8.9% (active)	14.5%	-14.2% (active)
O=C(CSc1nc2ccccc2c(=O)n1-c1ccccc1)N/N=C/c1ccc(Oc2ccc(Cl)cc2)cc1	86.9%	59%	26.9%	81.2%	104%	74.5%	59.2%	65.7%	50.4%	58.7%	70.3%	73.3%	59.2%	81.5%	73.7%	83.2%	49.1%	111%	58.9%	52.7%
NCCNC(=O)c1cccc(COc2ccccc2NC(=O)c2cc(Cl)c(Cl)[nH]2)c1	106%	94.4%	100%	92.2%	94.2%	100%	81.9%	81.5%	85.8%	89.5%	8.2% (active)	101%	92.1%	96.8%	97.7%	111%	94.6%	109%	103%	101%
CCOC(=O)c1cnc2c(-c3ccc(Cl)c(Cl)c3)cnn2c1	83.9%	81.3%	95.7%	80.2%	117%	104%	67.2%	82.8%	68.4%	62.3%	23.1%	87.7%	93.6%	99.8%	98.8%	90.8%	79.1%	70.8%	82.6%	58.5%
CN(C)c1ccc(/C=N/Nc2nc(N/N=C/c3ccc(N(C)C)cc3)nc(N3CCCCC3)n2)cc1	111%	97%	50.4%	80.3%	118%	32.4%	89.9%	115%	25.8%	12.1%	-14.1% (active)	32.6%	56.6%	96.1%	106%	132%	93.8%	65.6%	106%	58.3%
CCOC(=O)c1c(NCC(=O)Nc2cccc([N+](=O)[O-])c2)sc(C(C)=O)c1C	-15% (active)	0.605% (active)	12.6%	-12.7% (active)	-22.6% (active)	-13.5% (active)	-30.8% (active)	-75.3% (active)	4.89% (active)	3.1% (active)	0.317% (active)	-14.1% (active)	-8.65% (active)	1.07% (active)	4.88% (active)	-13.4% (active)	22%	-37.2% (active)	-23.9% (active)	-28.3% (active)
CN(C)S(=O)(=O)c1ccc(-c2nc(C(Cl)Cl)nc3cc(-c4ccccc4)nn23)cc1	112%	80%	81.1%	88.8%	101%	43.4%	73.1%	106%	77.3%	63.4%	36.2%	86.8%	60.7%	90%	90.5%	92.2%	66%	93.5%	109%	69.5%
C#C[C@]1(O)CC[C@H]2[C@@H]3CC=C4c5sc(Nc6ncccc6C)nc5CC[C@]4(C)[C@H]3CC[C@@]21C	-11.1% (active)	-10.6% (active)	40.9%	-39.8% (active)	40.9%	18.1%	-36.3% (active)	-5.84% (active)	7.66% (active)	-30.3% (active)	-3.26% (active)	-36.2% (active)	31.1%	26%	34.9%	-37.2% (active)	40%	32.1%	-16.1% (active)	28.1%
C#Cc1cc(OC)c(C(=O)Nc2ccc(F)cc2C(=O)Nc2cccc(S(=O)(=O)C(F)(F)F)c2)cn1	45.1%	13.9%	17.1%	-85.1% (active)	66.6%	-57.4% (active)	-11.4% (active)	-18.2% (active)	-23.5% (active)	-32.9% (active)	-42.7% (active)	-44.1% (active)	5.67% (active)	-33.2% (active)	27.8%	-70.5% (active)	-51% (active)	-30.2% (active)	-19.7% (active)	-29.1% (active)
CC(=O)OCCCCN1C=C/C(=C\C(=O)n2ccc3ccccc32)c2ccccc21	113%	75%	108%	71.6%	147%	94.8%	79.8%	121%	102%	98%	88.7%	98.3%	102%	102%	85.5%	97.6%	83.3%	100%	102%	109%
O=C(CSc1nnc(-c2ccc(Cl)cc2)n1-c1ccccc1)Nc1cccc(F)c1	88.4%	42.2%	13.7%	-15.2% (active)	-14.7% (active)	-31.8% (active)	14.1%	57.9%	91.3%	85.8%	37.2%	40.5%	35.7%	41.9%	-46.4% (active)	78.6%	20.3%	51.9%	28%	37%
O=C(CSc1cc[n+](CCCCO)c2ccccc12)n1ccc2ccccc21	111%	89.3%	103%	63.6%	155%	96.4%	81.9%	114%	107%	95.8%	90.3%	103%	95.5%	102%	105%	91%	20.2%	104%	106%	105%
CC(=C(c1ccc(OCCN(C)C)cc1)c1ccc(OCCN(C)C)cc1)c1ccc(Cl)cc1	-59.4% (active)	-12.9% (active)	-33.3% (active)	-64.8% (active)	-72.4% (active)	-80.4% (active)	-81.5% (active)	-76.1% (active)	-45.2% (active)	-49.7% (active)	-36.1% (active)	-42.7% (active)	-46.9% (active)	-69% (active)	-17.4% (active)	77.5%	-76.8% (active)	-55.5% (active)	-32.5% (active)	-49.8% (active)
CCOC(=O)c1ccc(NC2=C(Cl)C(=O)c3nc(C)ccc3C2=O)cc1	78.2%	68.4%	75.8%	2.37% (active)	99.4%	-9.88% (active)	75.4%	68.3%	6.88% (active)	16.3%	22.6%	4.69% (active)	68.4%	91.5%	-62.7% (active)	94.4%	7.95% (active)	-18.8% (active)	50.2%	45.9%
CCOC(=O)c1ccc(NC2=CC(=O)C(C)=C(C)C2=O)cc1	96.1%	94.6%	93.8%	73.9%	137%	89.9%	69.3%	84.3%	54.4%	41.3%	50.3%	66.1%	83.7%	104%	-63% (active)	92%	79.2%	0.628% (active)	94.1%	65.4%
